Data published in paper PMC7862700, “An all-to-all approach to the identification of sequence-specific readers for epigenetic DNA modifications on cytosine”.

Key:
Assay in all cases: DAPPL (digital affinity profiling via proximity ligation, sequencing); 10 mM Tris-HCl pH 7.5, 50 mM NaCl, 1 mM DTT, 4% glycerol, room temperature, 30 min; GST-TFs on glutathione beads, 16-mer random dsDNA library, 0.1% formaldehyde crosslink after washing; high values mean tight binding
Conditions in all cases: protein: recombinant; tags: N-terminal GST; dsDNA, one strand shown
FLI1 = target: T1, FLI1 (Homo sapiens, UniProt Q01543 1-452)
T1 sequence: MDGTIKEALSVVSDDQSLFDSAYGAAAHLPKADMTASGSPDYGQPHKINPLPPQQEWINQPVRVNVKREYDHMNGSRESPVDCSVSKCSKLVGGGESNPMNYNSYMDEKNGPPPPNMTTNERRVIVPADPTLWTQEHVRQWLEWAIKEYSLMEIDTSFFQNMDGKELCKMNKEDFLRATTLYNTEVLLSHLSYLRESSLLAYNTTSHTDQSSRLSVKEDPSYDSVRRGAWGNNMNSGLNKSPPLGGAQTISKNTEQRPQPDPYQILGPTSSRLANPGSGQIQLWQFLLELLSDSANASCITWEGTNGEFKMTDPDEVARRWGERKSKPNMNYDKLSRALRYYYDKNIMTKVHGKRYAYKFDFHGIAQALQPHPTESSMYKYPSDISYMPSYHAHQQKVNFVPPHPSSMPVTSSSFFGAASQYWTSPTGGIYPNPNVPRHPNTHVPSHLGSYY
Procedure, shortened: (§1)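 Pools were built from human transcription factors expressed in yeast as GST fusions, captured on glutathione beads and DNA-barcoded, along with a tag-only sample. Incubation with 200 nmole of a 16-mer random double-stranded DNA library lasted 30 min at room temperature in Tris/NaCl/DTT/glycerol buffer, and was followed by washing, 0.1% formaldehyde crosslinking, proximity ligation, PCR amplification and Illumina NextSeq500 sequencing. Binding signal is the quotient of each hexamer's read frequency for a factor and its frequency for the tag-only sample.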

ELK1 = target: T2, ELK1 (Homo sapiens, UniProt P19419 1-428)
T2 sequence: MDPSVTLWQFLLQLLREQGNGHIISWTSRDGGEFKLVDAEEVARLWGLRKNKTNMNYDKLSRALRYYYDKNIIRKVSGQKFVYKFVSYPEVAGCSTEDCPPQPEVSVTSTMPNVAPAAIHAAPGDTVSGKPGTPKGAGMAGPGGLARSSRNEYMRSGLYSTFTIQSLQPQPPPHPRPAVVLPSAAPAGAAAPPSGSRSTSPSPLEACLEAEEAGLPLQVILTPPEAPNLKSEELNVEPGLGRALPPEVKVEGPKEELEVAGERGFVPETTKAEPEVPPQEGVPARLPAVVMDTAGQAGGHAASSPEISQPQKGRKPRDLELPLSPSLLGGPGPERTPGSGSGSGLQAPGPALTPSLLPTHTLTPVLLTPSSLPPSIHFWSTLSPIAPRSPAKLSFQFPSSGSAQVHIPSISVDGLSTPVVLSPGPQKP
Procedure, shortened: as §1

GABPA = target: T3, GABPA (Homo sapiens, UniProt Q06546 1-454)
T3 sequence: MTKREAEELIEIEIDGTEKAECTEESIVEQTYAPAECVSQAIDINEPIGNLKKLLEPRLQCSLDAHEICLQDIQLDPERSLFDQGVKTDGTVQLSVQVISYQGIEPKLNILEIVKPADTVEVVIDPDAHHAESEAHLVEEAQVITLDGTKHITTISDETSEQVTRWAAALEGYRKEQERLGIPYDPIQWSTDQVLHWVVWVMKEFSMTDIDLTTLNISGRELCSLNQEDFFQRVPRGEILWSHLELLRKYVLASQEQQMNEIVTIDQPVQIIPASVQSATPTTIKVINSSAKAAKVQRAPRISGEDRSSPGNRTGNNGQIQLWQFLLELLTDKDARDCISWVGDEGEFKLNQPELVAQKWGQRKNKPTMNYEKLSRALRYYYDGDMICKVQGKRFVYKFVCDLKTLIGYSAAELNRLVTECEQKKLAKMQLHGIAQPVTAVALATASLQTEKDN
Procedure, shortened: as §1

ERG = target: T4, ERG (Homo sapiens, UniProt P11308 1-479)
T4 sequence: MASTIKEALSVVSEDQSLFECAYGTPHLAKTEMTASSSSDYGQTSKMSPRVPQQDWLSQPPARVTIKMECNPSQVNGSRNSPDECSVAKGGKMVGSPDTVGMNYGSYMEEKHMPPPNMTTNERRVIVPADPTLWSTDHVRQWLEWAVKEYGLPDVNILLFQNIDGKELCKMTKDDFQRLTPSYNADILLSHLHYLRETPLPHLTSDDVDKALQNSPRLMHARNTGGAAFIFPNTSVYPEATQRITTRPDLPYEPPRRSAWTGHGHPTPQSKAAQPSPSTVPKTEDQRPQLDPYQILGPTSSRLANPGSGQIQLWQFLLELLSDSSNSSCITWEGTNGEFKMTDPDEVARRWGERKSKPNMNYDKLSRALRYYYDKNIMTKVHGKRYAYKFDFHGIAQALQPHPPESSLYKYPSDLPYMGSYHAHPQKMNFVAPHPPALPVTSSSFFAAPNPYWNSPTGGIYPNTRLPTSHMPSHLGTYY
Procedure, shortened: as §1

ELF1 = ELF1 (Homo sapiens, UniProt P32519 1-619)
Chain of ELF1 (P32519 whole entry): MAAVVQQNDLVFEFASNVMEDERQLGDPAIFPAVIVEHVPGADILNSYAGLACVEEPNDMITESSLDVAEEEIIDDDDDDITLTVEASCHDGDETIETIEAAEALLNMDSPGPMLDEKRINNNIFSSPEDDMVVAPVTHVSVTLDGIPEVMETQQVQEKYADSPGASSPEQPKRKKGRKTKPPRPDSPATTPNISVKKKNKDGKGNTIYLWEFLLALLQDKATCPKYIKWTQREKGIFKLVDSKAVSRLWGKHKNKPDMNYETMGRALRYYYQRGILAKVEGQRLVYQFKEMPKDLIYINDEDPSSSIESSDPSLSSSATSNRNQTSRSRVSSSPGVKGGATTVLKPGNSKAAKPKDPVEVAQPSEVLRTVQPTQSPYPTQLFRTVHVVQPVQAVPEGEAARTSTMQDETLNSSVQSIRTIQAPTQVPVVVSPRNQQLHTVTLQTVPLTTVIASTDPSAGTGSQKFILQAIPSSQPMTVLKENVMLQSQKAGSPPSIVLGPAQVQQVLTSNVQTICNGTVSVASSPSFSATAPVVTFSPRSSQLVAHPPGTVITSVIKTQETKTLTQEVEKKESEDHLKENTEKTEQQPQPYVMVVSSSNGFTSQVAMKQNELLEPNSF
Procedure, shortened: as §1

EHF = target: T5, EHF (Homo sapiens, UniProt Q9NZC4 1-300)
T5 sequence: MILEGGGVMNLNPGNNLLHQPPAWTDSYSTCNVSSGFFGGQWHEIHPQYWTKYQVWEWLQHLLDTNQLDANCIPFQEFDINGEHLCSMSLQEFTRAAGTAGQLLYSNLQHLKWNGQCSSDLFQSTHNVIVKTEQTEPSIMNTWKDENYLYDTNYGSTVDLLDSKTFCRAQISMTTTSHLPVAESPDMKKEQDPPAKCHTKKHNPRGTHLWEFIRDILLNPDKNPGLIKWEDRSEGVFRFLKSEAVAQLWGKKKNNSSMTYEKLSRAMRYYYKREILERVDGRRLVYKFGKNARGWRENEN
Procedure, shortened: as §1

SPI1 = SPI1 (Homo sapiens, UniProt P17947 1-270)
Procedure, shortened: as §1

SPIB = SPIB (Homo sapiens, UniProt Q01892 1-262)
Chain of SPIB (Q01892 whole entry): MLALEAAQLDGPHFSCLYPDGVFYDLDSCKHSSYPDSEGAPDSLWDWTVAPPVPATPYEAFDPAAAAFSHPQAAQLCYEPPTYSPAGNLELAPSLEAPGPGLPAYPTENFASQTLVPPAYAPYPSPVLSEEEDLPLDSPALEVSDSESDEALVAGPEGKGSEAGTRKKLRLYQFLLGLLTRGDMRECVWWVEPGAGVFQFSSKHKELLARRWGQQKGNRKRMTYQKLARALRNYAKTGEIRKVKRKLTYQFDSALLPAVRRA
Procedure, shortened: as §1

ELK3 = target: T6, ELK3 (Homo sapiens, UniProt P41970 1-407)
T6 sequence: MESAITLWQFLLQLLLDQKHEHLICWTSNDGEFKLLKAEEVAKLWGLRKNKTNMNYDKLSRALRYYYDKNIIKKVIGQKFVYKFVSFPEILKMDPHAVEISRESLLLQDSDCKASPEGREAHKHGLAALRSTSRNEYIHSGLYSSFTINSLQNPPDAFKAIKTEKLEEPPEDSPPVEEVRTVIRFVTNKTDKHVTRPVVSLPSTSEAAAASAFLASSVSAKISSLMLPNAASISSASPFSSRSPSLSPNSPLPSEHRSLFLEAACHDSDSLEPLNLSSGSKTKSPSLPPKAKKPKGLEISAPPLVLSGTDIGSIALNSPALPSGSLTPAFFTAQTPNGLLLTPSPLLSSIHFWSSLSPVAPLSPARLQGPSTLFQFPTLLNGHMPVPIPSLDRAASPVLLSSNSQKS
Procedure, shortened: as §1

ETV5 = ETV5 (Homo sapiens, UniProt P41161 1-510)
Chain of ETV5 (P41161 whole entry): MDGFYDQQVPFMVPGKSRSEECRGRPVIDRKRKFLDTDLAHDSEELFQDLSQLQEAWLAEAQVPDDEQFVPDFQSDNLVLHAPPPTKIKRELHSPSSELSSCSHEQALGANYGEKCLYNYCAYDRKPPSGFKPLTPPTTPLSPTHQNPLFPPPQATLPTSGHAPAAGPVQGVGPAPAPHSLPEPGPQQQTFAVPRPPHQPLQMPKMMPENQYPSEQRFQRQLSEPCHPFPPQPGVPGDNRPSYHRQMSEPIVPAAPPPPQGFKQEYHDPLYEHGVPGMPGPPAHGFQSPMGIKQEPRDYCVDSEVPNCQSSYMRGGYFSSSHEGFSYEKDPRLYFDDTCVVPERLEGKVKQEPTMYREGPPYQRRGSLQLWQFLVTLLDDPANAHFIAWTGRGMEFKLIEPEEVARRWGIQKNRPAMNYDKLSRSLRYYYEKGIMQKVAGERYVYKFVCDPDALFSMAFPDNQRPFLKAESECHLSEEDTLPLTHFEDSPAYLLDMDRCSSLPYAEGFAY
Procedure, shortened: as §1

ELF4 = ELF4 (Homo sapiens, UniProt Q99607 1-663)
Chain of ELF4 (Q99607 whole entry): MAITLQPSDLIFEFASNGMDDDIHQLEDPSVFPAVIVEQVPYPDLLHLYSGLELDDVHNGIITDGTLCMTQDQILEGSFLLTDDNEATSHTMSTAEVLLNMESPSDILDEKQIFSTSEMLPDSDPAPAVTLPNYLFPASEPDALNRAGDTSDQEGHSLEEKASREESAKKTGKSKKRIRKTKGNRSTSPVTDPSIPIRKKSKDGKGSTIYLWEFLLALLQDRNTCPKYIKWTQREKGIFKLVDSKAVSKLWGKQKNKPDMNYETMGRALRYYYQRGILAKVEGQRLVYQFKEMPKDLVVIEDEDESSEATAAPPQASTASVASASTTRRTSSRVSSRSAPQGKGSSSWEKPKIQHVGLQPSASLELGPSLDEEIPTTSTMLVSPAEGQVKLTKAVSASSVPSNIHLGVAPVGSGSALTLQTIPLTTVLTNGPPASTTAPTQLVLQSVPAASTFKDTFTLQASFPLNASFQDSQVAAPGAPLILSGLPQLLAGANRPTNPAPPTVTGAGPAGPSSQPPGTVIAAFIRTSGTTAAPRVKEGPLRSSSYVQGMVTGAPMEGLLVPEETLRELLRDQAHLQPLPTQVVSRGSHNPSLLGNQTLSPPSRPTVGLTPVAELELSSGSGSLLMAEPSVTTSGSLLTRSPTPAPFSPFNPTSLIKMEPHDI
Procedure, shortened: as §1

ETV2 = target: T7, ETV2 (Homo sapiens, UniProt O00321 1-342)
T7 sequence: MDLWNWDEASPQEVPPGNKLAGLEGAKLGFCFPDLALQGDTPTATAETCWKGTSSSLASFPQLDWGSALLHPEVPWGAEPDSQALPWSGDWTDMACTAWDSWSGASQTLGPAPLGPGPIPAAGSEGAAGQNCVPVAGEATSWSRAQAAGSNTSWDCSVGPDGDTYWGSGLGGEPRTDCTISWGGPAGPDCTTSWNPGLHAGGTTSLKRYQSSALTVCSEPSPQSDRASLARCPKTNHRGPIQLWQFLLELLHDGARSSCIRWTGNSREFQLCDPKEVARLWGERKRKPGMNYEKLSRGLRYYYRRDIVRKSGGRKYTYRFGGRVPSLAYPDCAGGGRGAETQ
Procedure, shortened: as §1

ELF3 = target: T8, ELF3 (Homo sapiens, UniProt P78545 1-371)
T8 sequence: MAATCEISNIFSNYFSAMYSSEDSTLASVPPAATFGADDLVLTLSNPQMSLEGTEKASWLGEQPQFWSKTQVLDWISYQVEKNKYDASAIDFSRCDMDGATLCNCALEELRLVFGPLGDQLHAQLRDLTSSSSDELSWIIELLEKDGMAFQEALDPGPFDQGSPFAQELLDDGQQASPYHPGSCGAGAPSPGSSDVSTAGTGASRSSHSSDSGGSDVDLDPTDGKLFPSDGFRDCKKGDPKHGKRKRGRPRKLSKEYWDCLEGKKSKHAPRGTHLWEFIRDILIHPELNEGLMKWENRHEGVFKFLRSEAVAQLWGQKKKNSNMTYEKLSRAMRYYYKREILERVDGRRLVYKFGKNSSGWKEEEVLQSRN
Procedure, shortened: as §1

ETV1 = ETV1 (Homo sapiens, UniProt P50549 1-477)
Chain of ETV1 (P50549 whole entry): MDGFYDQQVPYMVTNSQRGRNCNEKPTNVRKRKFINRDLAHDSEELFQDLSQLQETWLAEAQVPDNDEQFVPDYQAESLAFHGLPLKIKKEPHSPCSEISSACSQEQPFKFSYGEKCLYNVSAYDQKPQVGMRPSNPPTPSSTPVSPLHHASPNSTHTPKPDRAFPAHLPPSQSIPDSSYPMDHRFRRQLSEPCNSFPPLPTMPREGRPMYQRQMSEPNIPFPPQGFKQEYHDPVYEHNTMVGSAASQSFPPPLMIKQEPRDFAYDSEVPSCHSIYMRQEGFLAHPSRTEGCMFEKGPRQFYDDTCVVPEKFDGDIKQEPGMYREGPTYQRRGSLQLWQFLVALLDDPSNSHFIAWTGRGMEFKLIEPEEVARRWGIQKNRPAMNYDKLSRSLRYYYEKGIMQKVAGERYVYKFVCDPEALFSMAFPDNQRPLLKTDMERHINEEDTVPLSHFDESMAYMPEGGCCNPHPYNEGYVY
Procedure, shortened: as §1

ERF = target: T9, ERF (Homo sapiens, UniProt P50548 1-548)
T9 sequence: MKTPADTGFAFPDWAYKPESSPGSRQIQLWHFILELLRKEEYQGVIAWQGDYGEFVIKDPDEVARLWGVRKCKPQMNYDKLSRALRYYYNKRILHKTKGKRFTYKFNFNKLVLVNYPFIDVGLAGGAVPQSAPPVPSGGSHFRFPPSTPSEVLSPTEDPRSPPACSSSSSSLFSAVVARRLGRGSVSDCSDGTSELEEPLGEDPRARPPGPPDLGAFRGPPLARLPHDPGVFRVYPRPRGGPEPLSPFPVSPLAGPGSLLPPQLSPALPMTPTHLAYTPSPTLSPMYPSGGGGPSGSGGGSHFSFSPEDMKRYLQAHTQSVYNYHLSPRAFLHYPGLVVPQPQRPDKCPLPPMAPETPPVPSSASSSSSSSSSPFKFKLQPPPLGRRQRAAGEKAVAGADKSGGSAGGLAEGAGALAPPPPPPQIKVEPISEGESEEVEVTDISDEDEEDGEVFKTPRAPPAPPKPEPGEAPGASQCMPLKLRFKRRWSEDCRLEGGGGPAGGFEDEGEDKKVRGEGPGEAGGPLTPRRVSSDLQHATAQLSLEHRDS
Procedure, shortened: as §1

ETS2 = target: T10, ETS2 (Homo sapiens, UniProt P15036 1-469)
T10 sequence: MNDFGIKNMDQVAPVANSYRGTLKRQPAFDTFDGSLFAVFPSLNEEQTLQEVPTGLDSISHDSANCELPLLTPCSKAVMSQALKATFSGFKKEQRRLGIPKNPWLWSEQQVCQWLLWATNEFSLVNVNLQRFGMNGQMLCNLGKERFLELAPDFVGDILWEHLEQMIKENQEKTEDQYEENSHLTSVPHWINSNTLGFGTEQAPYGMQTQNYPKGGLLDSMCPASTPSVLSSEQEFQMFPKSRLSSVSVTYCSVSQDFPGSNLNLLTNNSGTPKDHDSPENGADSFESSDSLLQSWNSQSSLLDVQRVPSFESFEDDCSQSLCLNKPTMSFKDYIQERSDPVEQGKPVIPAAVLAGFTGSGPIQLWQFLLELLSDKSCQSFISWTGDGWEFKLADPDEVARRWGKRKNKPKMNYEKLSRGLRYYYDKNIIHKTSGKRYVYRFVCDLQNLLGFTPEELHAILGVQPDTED
Procedure, shortened: as §1

ETV7 = target: T11, ETV7 (Homo sapiens, UniProt Q9Y603 1-341)
T11 sequence: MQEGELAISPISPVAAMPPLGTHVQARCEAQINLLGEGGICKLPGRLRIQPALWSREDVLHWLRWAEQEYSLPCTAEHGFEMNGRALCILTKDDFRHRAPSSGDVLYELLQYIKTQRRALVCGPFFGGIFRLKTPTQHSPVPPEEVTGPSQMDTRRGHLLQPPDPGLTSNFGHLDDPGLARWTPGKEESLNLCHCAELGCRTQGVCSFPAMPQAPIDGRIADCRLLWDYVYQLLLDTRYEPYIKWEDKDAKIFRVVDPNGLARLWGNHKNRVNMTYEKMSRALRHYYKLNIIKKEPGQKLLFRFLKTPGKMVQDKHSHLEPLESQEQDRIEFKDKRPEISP
Procedure, shortened: as §1

ETV3 = target: T12, ETV3 (Homo sapiens, UniProt P41162-2 1-143)
T12 sequence: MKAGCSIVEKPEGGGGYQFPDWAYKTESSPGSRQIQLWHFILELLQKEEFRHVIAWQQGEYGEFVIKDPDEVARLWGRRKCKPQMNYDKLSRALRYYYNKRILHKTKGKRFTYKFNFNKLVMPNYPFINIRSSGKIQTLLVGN
Procedure, shortened: as §1

ETV6 = ETV6 (Homo sapiens, UniProt P41212 1-452)
Chain of ETV6 (P41212 whole entry): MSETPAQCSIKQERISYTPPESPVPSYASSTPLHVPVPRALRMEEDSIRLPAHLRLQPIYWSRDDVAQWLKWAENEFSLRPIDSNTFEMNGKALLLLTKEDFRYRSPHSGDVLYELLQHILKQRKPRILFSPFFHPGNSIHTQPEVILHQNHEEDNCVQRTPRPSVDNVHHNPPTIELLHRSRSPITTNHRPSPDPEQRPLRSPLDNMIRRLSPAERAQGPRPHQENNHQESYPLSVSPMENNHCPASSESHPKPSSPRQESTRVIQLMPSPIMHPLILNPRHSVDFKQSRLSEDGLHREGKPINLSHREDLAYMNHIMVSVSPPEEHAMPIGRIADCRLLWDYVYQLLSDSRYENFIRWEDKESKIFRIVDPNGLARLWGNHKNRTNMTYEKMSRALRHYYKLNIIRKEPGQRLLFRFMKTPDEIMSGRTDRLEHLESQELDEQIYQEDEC
Procedure, shortened: as §1

GTGTCC was tested, and the binding signal (FLI1) was 1.03 fold enrichment (6-mer frequency, TF over GST control), the binding signal (ELK1) was 1.07 fold enrichment (6-mer frequency, TF over GST control) and the binding signal (GABPA) was 1.1 fold enrichment (6-mer frequency, TF over GST control). The binding signal (ERG) was 1.13 fold enrichment (6-mer frequency, TF over GST control), the binding signal (ELF1) was 1.1 fold enrichment (6-mer frequency, TF over GST control) and the binding signal (EHF) was 1.08 fold enrichment (6-mer frequency, TF over GST control). The binding signal (SPI1) was 1.08 fold enrichment (6-mer frequency, TF over GST control), the binding signal (SPIB) was 1.13 fold enrichment (6-mer frequency, TF over GST control) and the binding signal (ELK3) was 1.05 fold enrichment (6-mer frequency, TF over GST control). The binding signal (ETV5) was 1.16 fold enrichment (6-mer frequency, TF over GST control), the binding signal (ELF4) was 1.08 fold enrichment (6-mer frequency, TF over GST control) and the binding signal (ETV2) was 1.19 fold enrichment (6-mer frequency, TF over GST control). For the same sequence, the binding signal (ELF3) was 1.22 fold enrichment (6-mer frequency, TF over GST control), the binding signal (ETV1) was 1.02 fold enrichment (6-mer frequency, TF over GST control) and the binding signal (ERF) was 1.06 fold enrichment (6-mer frequency, TF over GST control). For the same sequence, the binding signal (ETS2) was 1.16 fold enrichment (6-mer frequency, TF over GST control), the binding signal (ETV7) was 1.22 fold enrichment (6-mer frequency, TF over GST control) and the binding signal (ETV3) was 1.2 fold enrichment (6-mer frequency, TF over GST control). The binding signal (ETV6) was 1.02 fold enrichment (6-mer frequency, TF over GST control).
